Compounds without any hit were thinned out: in the full panel of roughly 79,000, 15% have a hit. Values without a mark were called inactive. Active and inactive are the calls of the source. No stated cut-off is given here; in the data, active means growth inhibition above about 70%; inactive means the rest.
Experiments:
[1] = NCI Yeast Anticancer Drug Screen. Data for the rad50 strain (AID 155);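 further: 0% = growth of vehicle-only cultures of the same strain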; settings: S. cerevisiae rad50 strain growth inhibition, hits give high values
In short: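 Cells are treated with compound, grown, and their growth is then scored against vehicle-only cultures of the same repair-deficient yeast strain.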

[2] = NCI Yeast Anticancer Drug Screen. Data for the mec2-1 strain (AID 157); settings: S. cerevisiae mec2-1 strain, hits give high values
In short: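 Compounds were applied to mec2-1 yeast cells. Their growth was then compared with that of vehicle-treated cultures to give growth inhibition.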

[3] = NCI Yeast Anticancer Drug Screen. Data for the sgs1 mgt1 strain (AID 161);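 further: 0% = growth of cultures given vehicle only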; settings: S. cerevisiae sgs1 mgt1 strain, hits give high values
In short: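 Yeast cells carrying a defined DNA-repair defect were exposed to test compounds. Growth inhibition was measured relative to vehicle-treated controls.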

[4] = NCI Yeast Anticancer Drug Screen. Data for the cln2 rad14 strain (AID 165);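 further: 0% = growth equal to vehicle treated cultures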; settings: S. cerevisiae cln2 rad14 strain, hits give high values
In short: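 Strain: cln2 rad14 yeast, altered in cell cycle control and DNA damage repair. Read-out: growth inhibition vs vehicle.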

[5] = NCI Yeast Anticancer Drug Screen. Data for the bub3 strain (AID 167); settings: S. cerevisiae bub3 mutant strain, hits give high values
In short: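 Part of a panel of yeast mutants defective in DNA damage repair or cell cycle regulation. Each strain is grown with compound, and inhibition is calculated relative to solvent-treated cultures.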

[6] = NCI Yeast Anticancer Drug Screen. Data for the mlh1 rad18 strain (AID 175); settings: S. cerevisiae mlh1 rad18 strain growth inhibition, hits give high values
In short: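 A repair-deficient yeast strain is exposed to test compound, and growth is scored relative to vehicle-treated controls.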

[7] = at 5.0 µM (retest, dose inferred, filed as 0.5)
[8] = at 50.0 µM (retest, dose inferred, filed as 5.0)

SMILES	growth inhibition [1, 7]	growth inhibition [1, 8]	growth inhibition ([1]; at 50.0 µM)	growth inhibition [2, 7]	growth inhibition [2, 8]	growth inhibition ([2]; at 50.0 µM)	growth inhibition [3, 7]	growth inhibition [3, 8]	growth inhibition ([3]; at 50.0 µM)	growth inhibition [4, 7]	growth inhibition [4, 8]	growth inhibition ([4]; at 50.0 µM)	growth inhibition [5, 7]	growth inhibition [5, 8]	growth inhibition ([5]; at 50.0 µM)	growth inhibition [6, 7]	growth inhibition [6, 8]	growth inhibition ([6]; at 50.0 µM)
CCCCN(CCCC)C(=O)c1ccc(OC(=O)OCC)c(OC)c1	4%	6%	56.9%	0%	10%	37%	2%	31%	49.8%	4%	17%	8.8%	2%	24%	85.1% (active)	-2%	29%	17%
CC(=O)Nc1ccc(Nc2ccc(C(=C3C=CC(=[N+](C)CCC#N)C=C3)c3ccc(N(C)CCC#N)cc3)cc2)cc1	11%	64%	8.4%	13%	77% (active)	47.7%	44%	83% (active)	58.4%	41%	83% (active)	55.5%	45%	77% (active)	59.5%	15%	72% (active)	45%
CC1CC(OC(=O)Nc2ccccc2)CC(C)(C)C1 (configuration not stated)	-33%	76% (active)	78.8% (active)	9%	74% (active)	80.6% (active)	-6%	87% (active)	91.5% (active)	4%	81% (active)	66.8%	10%	83% (active)	90.3% (active)	4%	87% (active)	85.6% (active)
BrCC(Br)Cc1ccc2c(c1)OCO2 (configuration not stated)	5%	30%	20.8%	2%	25%	-7.35%	3%	60%	49.4%	6%	21%	-21.6%	14%	39%	4.7%	-1%	84% (active)	56.9%
COc1cc(C(=O)[O][Sn]([c]2ccccc2)([c]2ccccc2)[c]2ccccc2)cc(OC)c1OC	100% (active)	99% (active)	98.6% (active)	100% (active)	100% (active)	99.2% (active)	99% (active)	99% (active)	98.5% (active)	99% (active)	99% (active)	89.2% (active)	99% (active)	99% (active)	97% (active)	99% (active)	99% (active)	98.3% (active)
Cc1ncc(CO)c(C=NCCCCCCN=Cc2c(CO)cnc(C)c2[O-])c1[O-].[Cu+2]	-2%	-1%	3.9%	-3%	1%	-20.4%	-4%	-5%	-5.85%	-5%	-1%	81.2% (active)	-3%	-1%	25.9%	-2%	0%	25.4%
Cc1c2cc[n+](C)cc2c(C)c2c1[nH]c1ccc(Cl)cc12	43%	97% (active)	90.2% (active)	28%	99% (active)	92.4% (active)	48%	99% (active)	93% (active)	35%	98% (active)	92.1% (active)	42%	99% (active)	91.6% (active)	51%	99% (active)	91% (active)
Cc1[nH]nc(C(=O)N/N=C/c2ccccc2Cl)c1N=NN(C)C	41%	91% (active)	92.5% (active)	50%	93% (active)	92.4% (active)	33%	94% (active)	91.9% (active)	5%	93% (active)	93.7% (active)	12%	88% (active)	89.7% (active)	72% (active)	94% (active)	95.3% (active)
Cc1cc(Cl)c(O)c(-c2cc(-c3ccccc3O)c(C#N)c(N)n2)c1	4%	75% (active)	59.5%	-22%	80% (active)	52.1%	-28%	80% (active)	67.7%	-4%	65%	69.4%	-59%	73% (active)	62.4%	-23%	87% (active)	55%
Cc1ccc(N=Nc2c(-c3ccccc3)nn(C(=S)S)c2-c2ccccc2)cc1	8%	48%	49.7%	9%	37%	38.5%	12%	72% (active)	55.8%	5%	39%	16.2%	36%	84% (active)	85.2% (active)	7%	34%	61.8%
COc1ccc(C2=CC(=O)C=CC2=O)cc1	19%	91% (active)	99% (active)	3%	97% (active)	99.5% (active)	14%	90% (active)	98.7% (active)	-5%	70% (active)	82.2% (active)	28%	99% (active)	99.5% (active)	18%	89% (active)	99.2% (active)
CC1=C(C)C(=O)C2=C(OCCCO2)C1=O	-9%	-12%	-6.55%	9%	-19%	-21.1%	-2%	11%	-0.8%	-21%	5%	5.35%	-13%	-19%	48.8%	-24%	-19%	10%
Cc1ccc2c(c1)NC(=O)C(N=[N+]=[N-])(c1ccccc1)C2=O (configuration not stated)	-25%	97% (active)	89.8% (active)	-2%	93% (active)	91.3% (active)	-1%	97% (active)	90.2% (active)	10%	71% (active)	91.3% (active)	-7%	98% (active)	92.3% (active)	-4%	98% (active)	70.4% (active)
Cc1ccc(SC2=C(N(C)C)C(=O)c3ccccc3C2=O)cc1	3%	90% (active)	96% (active)	-13%	94% (active)	14.1%	-1%	91% (active)	77.3% (active)	42%	94% (active)	58.1%	4%	90% (active)	95.2% (active)	-3%	89% (active)	89.7% (active)
CCCCOC(=O)c1nc(N(CC2CCCCC2)C(=O)NC)sc1NC(=O)NC	-3%	92% (active)	10.5%	-3%	95% (active)	0.85%	-18%	97% (active)	8.7%	-3%	95% (active)	1.6%	0%	95% (active)	-1.65%	5%	96% (active)	29.2%
COc1ccc(C2=C(Cl)C(=O)N(c3ccccc3C)C(=O)C2(Cl)Cl)cc1	66%	95% (active)	94.3% (active)	17%	97% (active)	97.8% (active)	83% (active)	97% (active)	97.9% (active)	24%	94% (active)	85.4% (active)	44%	95% (active)	94.1% (active)	70% (active)	93% (active)	97.7% (active)
O=C1C2=C(CCCC2)C(=O)c2ccccc21	6%	76% (active)	25.4%	8%	79% (active)	13.7%	11%	71% (active)	28%	3%	15%	-30.5%	35%	79% (active)	60.4%	7%	43%	68.5%
COc1ccc(/C(Cl)=C(\C=O)c2ccc(Cl)cc2)cc1OC	6%	61%	4.15%	-8%	35%	13.4%	-17%	56%	21.6%	7%	49%	0.1%	4%	70% (active)	13.6%	-5%	68%	24.1%
NC(=O)C1CCCN1C(=O)C1CCCN(Cc2cc(CN3CCCC(C(=O)N4CCCC4C(N)=O)C3)cc(CN3CCCC(C(=O)N4CCCC4C(N)=O)C3)c2)C1 (configuration not stated)	2%	9%	78.1% (active)	-5%	-21%	40.7%	-1%	-8%	59.5%	-2%	3%	16.9%	-23%	2%	48.8%	-7%	-1%	28.6%
